# The list is not random: actives were taken first. Their share in the collection is about 8%.
# SW480 rereplic = DNA re-replication induction in SW480 cells. SW480 DNA re-replication, Hoechst DNA content imaging, 48 h. Potency, µM (series often up to 46.1 µM), for the others: top-dose re-replication activation, most hits filed as activators. 1.8% of 340,000 active. AID 624297; further: % of control where 0% means no effect; nearly all actives have a fitted effect of over 55% in size
#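 Image-based DNA-content assay: after two days of treatment, nuclei were labelled with the DNA dye Hoechst and imaged, and hits were compounds raising the count of nuclei showing high fluorescence intensity.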
# HT1080 IDH1KD tx = toxicity to HT-1080 IDH1 knockdown cells (counter line). HT-1080 IDH1 knockdown viability, ATP luminescence, 48 h. 2% of 360,000 active. AID 686971. Potency, µM (titrated, usually from 46.1 µM), inactives show at the highest dose activity, negative = toxicity, most hits filed as cytotoxic;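 further: 0% = DMSO wells and -100% = cell-free medium wells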
#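 In this qHTS, HT-1080 cells depleted of IDH1 are exposed for 48 h at 37 °C to compound titrations. Toxicity is scored from CellTiter-Glo luminescence, with DMSO as full viability and medium alone as none.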
# KB-3-1 tox = KB-3-1 parental cell cytotoxicity; KB-3-1 viability, CellTiter-Glo ATP luminescence, 72 h; Potency, µM (doses to about 46.1 µM), most hits filed as cytotoxic; 1.4% of 400,000 active; further: on the % scale 0 is the no-effect control and ±100 the full control effect; nearly all actives have a fitted effect of over 60% in size
#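 Cells are dispensed, compounds pinned in, plates held at 37 °C for 72 h, then CellTiter-Glo is added and luminescence read after 10 minutes. Cell line: parental KB-3-1 in phenol-red-free DMEM, 10% FBS.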
# MCF10A rerep = inducers of DNA re-replication in MCF 10A breast cells. MCF 10A DNA re-replication, Hoechst nuclear intensity, 48 h. Potency, µM (doses to about 46.1 µM), for the others: at the highest dose activity, positive = re-replication, usual class: activators. 2.9% of 350,000 active. AID 624296; further: % of control where 0% means no effect; nearly all actives have a fitted effect of over 50% in size
# HT1080-NT tox = kills 2HG-producing HT-1080-NT fibrosarcoma cells. HT-1080-NT fibrosarcoma viability, CellTiter-Glo ATP luminescence, 48 h. Potency, µM (doses to about 46.1 µM), for inactives: at the highest dose activity, negative = less viability, usual class: cytotoxic. 1.6% of 360,000 active;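 further: NT is the 2HG producing partner of a matched IDH1 knockdown line; 0% = DMSO-treated cells and -100% = media-only wells without cells; nearly all actives have a fitted effect of over 55% in size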
#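 Viability by CellTiter-Glo luminescence after 48 h compound exposure at 37C of HT-1080-NT cells (750/well, RPMI, 5% FBS). % activity scaled between DMSO wells and medium-only wells, then curve-fitted and categorized by curve class.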
# KB-V1 MDR tox = kills drug-selected multidrug resistant KB-V1 cells. 3.4% of 400,000 active. KB-V1 MDR cells viability, CellTiter-Glo, 72 h. Potency, µM (highest dose often 46.1 µM), hits mostly cytotoxic. AID 1347076; further: on the % scale 0 is the no-effect control and ±100 the full control effect; nearly all actives have a fitted effect of over 60% in size
#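 KB-V1 cells (P-gp-expressing MDR subline of KB-3-1) in phenol-red-free DMEM with 10% FBS were exposed to library compounds over a concentration series for 72 h at 37 degrees C. Viability read by CellTiter-Glo luminescence; concentration-effect curves fitted after normalization.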
# Numbers without * were called inactive; i = inactive; ? = inconclusive; / = no result given; ! = repeats disagree; [ ] = dose if it differs, or a comment. The call rests on the fitted dose curve; in most records, active means well fitted curve in the direction sought with a large enough effect; inconclusive means small, poorly fitted or top-dose-only effect, or another doubt; inactive means no such curve, though single readings can be large; an effect the other way counts as inactive or inconclusive. Potency means the concentration at half of the fitted maximal effect.
SMILES,SW480 rereplic,HT1080 IDH1KD tx,KB-3-1 tox,MCF10A rerep,HT1080-NT tox,KB-V1 MDR tox
C[N+]12CCC(CC1)[C@@H](OC(=O)C(O)(c1ccccc1)c1ccccc1)C2,-5%[20.6 µM],/,/,-5%[20.6 µM],/,/
CC1CC[C@@]2(NC1)OC1CC3C4CC[C@@H]5CC(O)CC[C@@]5(C)C4CC[C@]3(C)C1C2C (some centres not stated),-3%,/,/,14%,/,/
CC(=O)OC1CC[C@]2(C#N)[C@H]3CC[C@]4(C)[C@H](C5C=CC(=O)O5)CCC4(O)C3CCC2(O)C1 (some centres not stated),-12%,15µM*,?,?,26µM*,?
c1cc2c(c(NC3=NCCN3)c1)CCCC2,-5%,/,/,0%,/,/
CC(C)Nc1nc(NC(C)C)nc(N(C#N)CCOc2ccc(Cl)cc2Cl)n1,?,?,i,18µM*,?,?
COC(=O)C1=C(c2ccccc2OCc2ccccc2)C[C@@H]2CC[C@H]1N2C(=O)NCCOc1ccccc1,12%,-17%,?,?,1%,?
O=C1CN=C(c2ccccc2)c2c(sc3c2CCCC3)N1,-70%,23µM*,i,?,?,?
Cc1cccc(Cn2cccc(C(=O)Nc3nnc(C)s3)c2=O)c1,/,/,i,/,/,i
Cc1cccc(Cn2cc(C=O)c3ccccc32)c1,19%,?,18µM*,18%,-10%,i
Cc1nc(C)n(CC(O)COc2ccc3cc(Br)ccc3c2)n1 (configuration not stated),3%,?,i,13%,-6%,i
O=c1[nH]c(=O)n(Cc2ccccc2Cl)c(O)c1/C=C1/C=CC=N1,15µM*,5.8µM*,23µM*,6.5µM*,4.1µM*,i
CCOC(=O)[C@]12Cc3cc(C)ccc3[C@H]1N(C1CCCCC1)C(=O)c1cc(OC)ccc12,/,3.3µM*,3.3µM*,/,2.9µM*,4.1µM*
Cc1cc(C)nc(N2CCCC(C(=O)Nc3nc4ccc(S(C)(=O)=O)cc4s3)C2)n1 (configuration not stated),15%,?,?,-3%,-25%,?
Cc1ccc(-n2c(O)c(/C=C/C=Nc3ccccc3)c(=O)[nH]c2=O)cc1,-57%,-2%,i,-49%,1%,i
C[C@H]1COC(=O)[C@@H](Cc2ccc(F)cc2)CC/C=C/C[C@@H](CC(=O)N(CCO)Cc2ccccc2)C(=O)N1,-11%,4%,i,1%,-14%,?
CC(=O)OC(C)(C)/C=C/C(=O)[C@](C)(O)[C@H]1[C@H](O)C[C@@]2(C)[C@@H]3CC=C4[C@H](C[C@H](O)C(=O)C4(C)C)[C@]3(C)C(=O)C[C@]12C,?,0.033µM*,0.15µM*,?,0.082µM*,8.2µM*
OC1CCC(Nc2ccn3nc(-c4cccc(OCc5ccccc5)c4)cc3n2)CC1 (configuration not stated),/,?,i,/,?,i
CCCOP(=O)(c1ccc(N(C)C)cc1)C(O)c1ccc(Cl)cc1Cl (configuration not stated),1%,?,i,15%,-1%,?
COc1ccc2c(c1)C(c1ccc(N(CCCl)CCCl)cc1)=NCC2,?,26µM*,i,13µM*,?,i
CCOc1ccc2c3c1O[C@H]1[C@@H](O)C=C[C@H]4[C@@H](C2)N(C)CC[C@@]341,0%,/,/,-1%,/,/
OC12ONC(c3ccccn3)C1N1CCC2CC1 (configuration not stated),16µM*,-13%,i,7.3µM*,1%,i
O=C(Nc1ccccc1)Oc1ccccc1,-5%,2%,i,-6%,-11%,?
CCCOP(=O)(OCCC)C(Nc1cccc(C(F)(F)F)c1)c1ccc(C)cc1 (configuration not stated),?,?,?,-8%,?,12µM*
